# Laboratory results taken from paper PMC12136788.
# Changes are numbered by the printed parent chain. The full ranking holds about 5,800 sequences; the median of “enrichment r” is about 0.54, and the highest 2% start at about 16. Only a selection was taken, and the highest values are over-represented in it overall.
# B1: chr10:110135209:110135310:+|3pUTR|ENSG00000148700|msi1|total|mutant (ssRNA)
# RNA: GGGAGUUCUACAGUCCGACGAUCCUCUCUAUUGGAAGAUUUUUUUAAUGUUCUACAUCAUUUAUGUUGUAUUACAAUGUAUGCCGAAACCGUAACCUGUGAACUAUGCUUUUCCAUAACUUUUUAAAAAUAUAUAUAUCUAAACAACAGAGGAUUGAGCAUCA
# B2: chr18:3457781:3457936:+|CDS|ENSG00000177426|unk|total|mutant (ssRNA)
# RNA: GGGAGUUCUACAGUCCGACGAUCCAACACUCCUCCCCCUACUCCACCGGACCUCAACCAGGACUUCAGUGGAUUUCAGCUUCCCGUGGAUGUUGCACUCAAACGGGCUGCAGAGAUGGAGCUUCAGGCAAAACUUACAGCUUACAACAGAGGAUUGAGCAUCA
# B3: chr8:88032264:88032379:-|3pUTR|ENSG00000156103|unk|FALSE|bound_elsewhere (ssRNA)
# RNA: GGGAGUUCUACAGUCCGACGAUCACUCCUUAUAAUGUUGCGUCAUUAAAGGUCAAGGGGUCAUGCUAUUAAUCUCAUUGCUAUAGACCAUUAACAUGACUGAACUUUUCCACAAAGUACUUAUGUUUACAAUGCUAUAACCCUCAACAGAGGAUUGAGCAUCA
# B4: ENSG00000150457:stop:overlap|stop_codon|ENSG00000150457|stop_codon|NA|stop_codon (ssRNA)
# RNA: GGGAGUUCUACAGUCCGACGAUCCAGAUUUAGAAAGCUCUGAUCUGGUGGAUCAGACUGAAGGCUGCCAGCCUGUGUACGUGUAGAUGGGGGCCAGGCACCCCCACCACUCGCUGCCUCCCAGGUCAGGGUCCCGGAGCCGGUCAACAGAGGAUUGAGCAUCA
# B5: chr11:118657315:118658441:-|three_prime_utr|ENSG00000118094|control|control|control (ssRNA)
# RNA: GGGAGUUCUACAGUCCGACGAUCCCUCCCAGCCUGUCCUCAGAGCGAAGUGGAGGGCAGGGUCACGACCUGGAGGUCAUGGGUAGGGGCCUAGCUCCCUCCUGGAACCUUGAAUAGGGUGGAAAUCCUGCUCUGGAGGGAAGACAACAGAGGAUUGAGCAUCA
# B6: chr1:156742365:156742464:-|3pUTR|ENSG00000143321|msi1_unk|total|mutant (ssRNA)
# RNA: GGGAGUUCUACAGUCCGACGAUCAUUUCUGAGGUGCACUGGGAGGCUCCCCUUCUAUUUGGGGCUUGAUGACUUUCUUUUUGCCGCUGGGGCUUUGAUGUUCCUUCCAGUGUCAUUUCUCAUCCACAUACCCUGACCUGGCCCCAACAGAGGAUUGAGCAUCA
# B7: chr3:44647099:44647200:+|3pUTR|ENSG00000186448|msi1|total|mutant (ssRNA)
# RNA: GGGAGUUCUACAGUCCGACGAUCAUUUGUAUGUAAACUACAUAAAGAACUUUCCAAAUUUAACAGUAAUAAGUAAAUACAAUCCGAAAAUAAGCAAAAGACAGACAUUUCACUGAAGUACCGACCGCAAAUAAGCAAAUGAAACAACAGAGGAUUGAGCAUCA
# B8: chr3:44647099:44647200:+|3pUTR|ENSG00000186448|msi1|FALSE|unique (ssRNA)
# RNA: B7 RNA with C83U, C84A, C120U, C121A, C124U, C125A
# B9: chr12:125025615:125025697:+|3pUTR|ENSG00000184992|msi1_unk|FALSE|overlapping (ssRNA)
# RNA: GGGAGUUCUACAGUCCGACGAUCGGACACAUUCCCAGAAGAGCGGAAAGAUCAUUGACGUGGAACUACACACGAAGUGUAAUUAGUGGGGGAAAAAAUAUUUUUUAAACAAAGGAUAUAACCAUAUUUAGUUGUACAGUAAGACAACAGAGGAUUGAGCAUCA
# B10: chr8:30843048:30843149:-|CDS|ENSG00000133863|unk|total|mutant (ssRNA)
# RNA: GGGAGUUCUACAGUCCGACGAUCGGAUACUAUAAUUGCUUCCAGAAAGUCAGAUCAUCCAAUAAACGAAGCAACAAUCCGCACCGAAAAUUCUAAAUUUAACAGUAAUUUGCUUGCACACCCAGAUAUUUGUUGUAUCCGUGACAACAGAGGAUUGAGCAUCA
# B11: chr19:34227675:34227687:+|3pUTR|ENSG00000257103|msi1_unk|total|mutant (ssRNA)
# RNA: GGGAGUUCUACAGUCCGACGAUCUUAAAACAUGAGCAUUAAAUAUAUUUGGAACCGCAGAAGGUUAAGUAAUUUCUUAUGUACCGUUAAACUAAAGCAGUACUUCAGUGGGACUUAACAAGUAUUUUUUCAUCACUGAAAGGUCAACAGAGGAUUGAGCAUCA
# B12: chr11:85958428:85958534:-|3pUTR|ENSG00000073921|unk|FALSE|unique (ssRNA)
# RNA: GGGAGUUCUACAGUCCGACGAUCAGAAACAAUAACUGAAAUUAACUUUUCUUUUUUUAAAAAAAAUUAUAUUCAGUUUGCAGUAGACAUUCCUUAAGUAUUUGUAUUUAUUUAUGAUUAUCAAUUUUACAUAACAUUAAUAUUCAACAGAGGAUUGAGCAUCA
# B13: chr8:30843048:30843149:-|CDS|ENSG00000133863|unk|FALSE|unique (ssRNA)
# RNA: B10 RNA with C78U, C79A, C83U, C84A, C138U, C139A
# B14: ENSG00000067715:stop:overlap|stop_codon|ENSG00000067715|stop_codon|NA|stop_codon (ssRNA)
# RNA: GGGAGUUCUACAGUCCGACGAUCAGGAGAAGUUUAUGAAUGAGUUGCAUAAAAUUCCAUUUCAAAGGAAAGAGAGUACCAAUUAGACAAGGGAAGAAGAUGAGAGACUGCCUGAACAGCAUCACUUUUGUAAACUGAGAGUUCCAACAGAGGAUUGAGCAUCA
# B15: chrX:41141081:41141111:+|CDS|ENSG00000124486|msi1_unk|total|mutant (ssRNA)
# RNA: GGGAGUUCUACAGUCCGACGAUCCACUCUUCAUACAGUGAAAAAGUACUUUCUUCCAAUAACCGAAAUGGUUCCACAGUUUUCCGAAAACUUAACUGAUGAAGAACUGAAAAAAGAAGCAAAGAAUGAAGCCAAAAAUGAUGCCAACAGAGGAUUGAGCAUCA
# Molecular target: MSI1 full-length (mouse, UniProt Q61474 1-362)
# Assay: nsRBNS (natural sequence RNA bind-n-seq); RBNS binding buffer (assumed for nsRBNS): 25 mM Tris pH 7.5, 150 mM KCl, 3 mM MgCl2, 0.01% Triton X-100, 500 ug/ml BSA, 20 U/ml SUPERase-In, 4 C; UNK is unkempt and MSI1 is Musashi-1; names of the RNAs are library labels; protein concentration not given here; high values mean tight binding
# Sequence of MSI1 full-length (Q61474 whole entry): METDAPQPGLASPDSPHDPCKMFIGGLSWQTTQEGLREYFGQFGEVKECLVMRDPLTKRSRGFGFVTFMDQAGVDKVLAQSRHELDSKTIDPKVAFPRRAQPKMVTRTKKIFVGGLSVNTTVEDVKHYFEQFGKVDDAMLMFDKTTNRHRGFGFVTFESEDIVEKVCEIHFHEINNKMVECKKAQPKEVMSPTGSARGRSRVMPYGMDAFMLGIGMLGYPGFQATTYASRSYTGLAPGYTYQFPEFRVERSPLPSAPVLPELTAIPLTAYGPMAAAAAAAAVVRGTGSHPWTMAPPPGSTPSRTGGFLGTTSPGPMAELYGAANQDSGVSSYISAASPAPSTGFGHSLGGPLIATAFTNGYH
row,Binder,binding signal [enrichment R]
1,B1,7.3
2,B2,0.52
3,B3,0.72
4,B4,0.418
5,B5,0.327
6,B6,0.353
7,B7,19.7
8,B8,129
9,B9,3.62
10,B10,1.28
11,B11,1.31
12,B12,4.67
13,B13,29.7
14,B14,0.457
15,B15,0.267
